The whole screen tested about 15,000 compounds, of which about 60 (0.4%) were called active. No stated cut-off is given here; in the data, active means activation above about 2.2%; inactive means the rest. Many of the other results were omitted from the sample, so actives are more common in it than they were.
Experiment: activates NOTCH signaling in reporter cells (AID 434982)
Settings: NOTCH signaling luciferase reporter cells, luminescence; at 2.5 µM; hits give high values
With `CCOC(=O)C(O)(NC(=O)Nc1ccccc1)C(F)(F)F` (centres undefined) the activation was -0.73% (inactive). With `O=C(Cc1cc(F)cc(F)c1)n1nccc1-c1cccs1` the activation was -0.68% (inactive). In the case of `O=C(O)c1ccccc1Nc1ccccc1F`, the activation was -0.29% (inactive). In the case of `Cc1cc(/C(N)=N/OC(=O)c2cccs2)c(-c2ccccc2)o1`, the activation was 2.72% (active). With `CCN=C(NCC)Nc1ccc(Cl)cc1` the activation was -0.99% (inactive). With `CCOc1c(N2CCCCC2)c(=O)c1=O` the activation was -0.13% (inactive). For `O=C1c2cc(S(=O)(=O)Oc3ccccc3)ccc2-c2ccc(S(=O)(=O)Oc3ccccc3)cc21`, the activation was -1.18% (inactive). With `CC(N)=NCCc1ccncc1` the activation was -0.78% (inactive). With `Cn1cc(Br)c(-c2cccc(NC(=O)c3ccccc3Cl)c2)n1` the activation was -0.38% (inactive). In the case of `COC(=O)c1noc(C)c1-c1ccnn1C(=O)c1ccc(Cl)cc1`, the activation was 0.11% (inactive). With `Cn1cnc(S(=O)(=O)Nc2ccc3[nH]ccc3c2)c1` the activation was -0.46% (inactive). In the case of `O=S(=O)(c1ccc(Cl)cc1)n1nccc1/C=C/c1cccs1`, the activation was 0.05% (inactive). With `CCOC(=O)C(=CNNc1ccc(C(=O)O)cc1[N+](=O)[O-])C(=O)OCC` the activation was -0.57% (inactive). For `Cc1oc(C(C)(C)C)cc1C(=O)NC1Cc2ccccc2C1`, the activation was -0.44% (inactive). For `CSc1ccc(Br)cc1`, the activation was 0.1% (inactive). In the case of `CS(=O)(=O)/N=C(\N)c1ccncc1`, the activation was -1.1% (inactive). For `COCCCN/C(SCc1c(F)cccc1Cl)=C(\C#N)C(N)=O`, the activation was 0.49% (inactive). In the case of `O=C(c1ccc(C#Cc2ccccc2)o1)N1CCCCC1`, the activation was -0.2% (inactive). With `O=C1C=C(c2ccccc2)CN(C2CCCCC2)C1=O` the activation was -1.07% (inactive). In the case of `Cc1cc(C(F)(F)F)nc2c(-c3noc(-c4ccccc4)n3)cnn12`, the activation was -0.99% (inactive). In the case of `CSc1cccc(NC(=O)C(=O)NCCc2ccccn2)c1`, the activation was -1.05% (inactive). With `CC(=O)Nc1ccc(NC(=O)c2cc(C)ccc2[N+](=O)[O-])c(C)c1` the activation was -0.09% (inactive). In the case of `COc1ccc(Cc2nc(C(C)(C)C)cs2)cc1`, the activation was 0.28% (inactive). In the case of `NC(=O)C1CCN(CC(O)CSc2ccc(F)cc2)CC1` (centres undefined), the activation was -5.86% (inactive). In the case of `Cc1cc(C(=O)NCCNS(=O)(=O)c2ccc(Cl)cc2)c(C)o1`, the activation was -0.14% (inactive). With `COC(=O)c1ccc(S(=O)(=O)NNC(=O)c2cn3cc(C(F)(F)F)cc(Cl)c3n2)n1C` the activation was 3.18% (active). For `CCOC(=O)c1sc(SCCS(=O)(=O)c2ccc(Cl)cc2)c(C#N)c1-c1ccccc1`, the activation was -0.58% (inactive). With `Cc1ncn2cc(-c3ccc(Cl)cc3Cl)[nH]c(=O)c12` the activation was -0.34% (inactive). For `Cn1c(=O)c2c(ncn2Cc2nnc(-c3ccccc3)o2)n(C)c1=O`, the activation was -0.05% (inactive). In the case of `CCCC1NC(=O)NC(C)=C1C(=O)OCC` (centres undefined), the activation was -0.61% (inactive). For `O=C1c2ccccc2C(=O)N1CNc1ccc(C2CCCCC2)cc1`, the activation was -0.31% (inactive). In the case of `O=C(Nn1cnnc1)c1ccc([N+](=O)[O-])cc1`, the activation was -0.58% (inactive). With `c1ccc(C2=NCCN=C2c2ccccc2)cc1` the activation was 0.16% (inactive). In the case of `O=C1C(Nc2ccccc2)=CC(c2ccc([N+](=O)[O-])cc2)N1c1ccccc1` (centres undefined), the activation was -0.41% (inactive). In the case of `O=C(Nc1ccccc1N1CCOCC1)NC1CCN(C(=O)OCc2ccccc2)CC1`, the activation was -0.87% (inactive). For `Clc1ccc(C2=NN(Cc3ccccc3)CC2)s1`, the activation was 0.29% (inactive). With `O=C(CN1C(=O)/C(=C/c2ccccc2Cl)N=C1c1ccccc1)c1ccccc1` the activation was -0.14% (inactive). With `O=S(=O)(Oc1ccc(Cl)c(Cl)c1)c1c(Cl)sc(Cl)c1Br` the activation was -0.59% (inactive). In the case of `O=C(O)CC1(CC(=O)Nc2ccc(N3CCCCC3)cc2)CCCCC1`, the activation was -0.6% (inactive).

Source: PubChem BioAssay AID434982 (The Scripps Research Institute Molecular Screening Center, 2010)
